# Source: PubChem BioAssay (NCI)
# Compounds without any hit were thinned out: in the full panel of roughly 83,000, 20% have a hit.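 Growth was measured after 48 h exposure to one concentration of compound in 96-well plates. Values under 10 count as active.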 A number with no mark means an inactive call. Calls of active or inactive are those of the source.
# Tested on: HL-60(TB) leukemia
# Assay: NCI-60 one-dose screen, 48 h (100 = growth as untreated, 0 = no growth, -100 = all killed)
# Settings: 10 µM unless noted
row,Structure (SMILES),growth
1,CC(=O)ON1CCCC(P(=O)(OCCSC(=O)C(C)(C)C)OCCSC(=O)C(C)(C)C)C1=O (stereo not given),14%
2,CCOC(=O)c1cc(C(=O)c2cc(OC)cc(OC)c2)n2nc(C)ccc12,-16.5% (active)
3,COc1ccc(/C=C2\COc3ccc(-c4ccccc4)cc3C2=O)cc1O,-34% (active)
4,CCNC(=O)N1CCc2c(Br)c3c(c(OC)c2C1Cc1ccc(OC)cc1)OCO3 (stereo not given),7.48% (active)
5,COc1ccc(/C=C2\NC(=S)NC2=O)cc1,91.6%
6,C/C(=C\c1ccccc1)C(O)C(=O)c1nc2ccc([N+](=O)[O-])cc2[nH]c1=O (stereo not given),83%
7,Cc1ccccc1OCC(O)COc1ccccc1C,128%
8,O=C1Nc2ccc(C(=O)O)cc2/C1=N/c1nnc(Sc2ccccc2)s1,96.4%
9,COc1cc(C2C3=C(COC3=O)Nc3cc4c(cc32)CCC4)cc2c1OCO2 (stereo not given),10.4%
10,OCC(O)COc1ccc(Cl)cc1Cl (stereo not given),103%
11,Cc1c[nH]c(=O)n(Cc2nnc(CCC(=O)c3nc4ccccc4[nH]3)o2)c1=O,-0.434% (active)
12,COc1cc2nc(N3CCCC3)nc(NCc3ccccc3)c2cc1OC,-47.8% (active)
13,COC1=CC(=O)OC(c2ccc(OC)cc2)C1 (stereo not given),78.3%
14,COC(=O)C(C)[C@H]1CC[C@@H]2[C@]1(C)CC=C1[C@]23C=C[C@]2(C[C@@H](OC(C)=O)CC[C@]12C)C(C(=O)OC)C3C(=O)OC (stereo not given in full),66.9%
15,CCn1c(Cc2ccccc2Nc2c(Cl)cccc2Cl)nnc1SCC(=O)NN1C(=O)/C(=C/c2cccc(OC)c2OC)SC1=S,97.5%
16,C=CCNc1ccc2c3c(cccc13)C(=O)N(CC=C)C2=O,102%
17,NCCCNc1nc2ccccc2c2c(=O)c3cc(C(F)(F)F)ccc3sc12,-23% (active)
18,COc1ccc(-c2cc(-c3cccnc3)nc(S(=O)(=O)CC(=O)Nc3ccc(C)cc3)c2C#N)cc1OC,113%
19,CN(C)C(=O)SC1=C(c2c(Cl)cccc2Cl)C(=O)c2ccccc21,-35.7% (active)
20,COc1ccc(Nc2nn3c(SCC(=O)c4ccc(C)cc4)nnc3s2)cc1,86%

row,Structure (SMILES),growth
1,OC(CNC1CCCCC1)Cn1c2ccc(I)cc2c2cc(I)ccc21 (stereo not given),93.7%
2,CCSc1ccc([C@@H]2[C@@H](O)C(=O)N2c2cc(OC)c(OC)c(OC)c2)cc1,-35.4% (active)
3,COc1cc(C(=O)/C=C/c2ccc(OCCCCCC[P+](c3ccccc3)(c3ccccc3)c3ccccc3)cc2)cc(OC)c1OC,11.5%
4,CN1C(=O)c2cc(Cl)nc3c(NC(=O)c4cccc(Cl)c4)c(Cl)c(NC(=O)c4cccc(Cl)c4)c1c23,-30.7% (active)
5,COc1ccc2c(c1)[nH]c1c(/C=C/c3ccccc3)nccc12,61.1%
6,N#C/C(=C/C=C/c1ccccc1)S(=O)c1ccccc1 (stereo not given),-16.5% (active)
7,CCN(CC)C(CC(=O)c1ccccc1)C(=O)c1ccccc1 (stereo not given),63.5%
8,Cc1ccc(-c2csc(NC(=O)CSc3nc(N)cc(N)n3)n2)cc1,48.9%
9,CC(=O)Nc1cccc(-c2ccc3c(c2)NC(=O)/C3=C\c2ccc[nH]2)c1,20.2%
10,COc1ccc(/C=C2\SC(=S)N(CCCN3CCOCC3)C2=O)c(OC)c1,83.1%
11,Cc1ccc(/C=C(\C#N)c2cc3ccccc3[nH]2)cc1,22.8%
12,CCCCCn1sc(=O)n(Cc2ccc(CNC(=O)OCc3ccc4c(Cl)cc(Cl)c(O)c4n3)cc2)c1=O,63.5%
13,CCOC(=O)C1C(=O)C=C(c2ccccc2)CC1c1sc(N(C)Cc2ccccc2)nc1Cl (stereo not given),78.4%
14,C[N+]1=C(/C=C/c2ccc(O)c3ncccc23)C(C)(C)c2ccccc21,32.5%
15,Cc1n[nH]c(C)c1-c1c(C)n[nH]c1C,-6.88% (active)
16,CN(C)c1ncc(-c2ccc(C(F)(F)F)cc2)c(NC2CCCCCC2)n1,39.8%
17,COc1c2occc2c(OC)c2c(=O)c(-c3cc(-c4ccc(F)cc4)c(C#N)c(N)n3)c(C)oc12,54.7%
18,O=C(O)C1CCCCN1c1nc(Cl)nc(Cl)n1 (stereo not given),97.8%
19,COc1cc(-c2cc(-c3nc4cc(Cl)c(Cl)cc4[nH]3)[nH]n2)cc(OC)c1OC,14.2%
20,C#CCNC(=O)[C@H](Cc1ccccc1)NC(=O)[C@]12CC[C@@H](C(=C)C)[C@@H]1[C@H]1CC[C@@H]3[C@@]4(C)CCC(=O)C(C)(C)[C@@H]4CC[C@@]3(C)[C@]1(C)CC2,33%
